# “And” between values parts separate entries of the source, which are not always exact repeats. Identical values can stand only once. Results filed as inconclusive are left out. Where a call stands in place of a potency, no number is given. A structure can be active in one record and inactive in another. The source made the active and inactive calls. Unless noted, the call rests on the fitted dose curve; in most records, active means well fitted curve in the direction sought with a large enough effect in the repeat runs; inconclusive means weak or mixed curves; inactive means no such curve, though single readings can be large; an effect the other way counts as inactive or inconclusive.
# What was measured:
# [1] = Caspase-3/7 induction in HepG2 cells by small molecules, qHTS assay (AID 1346978); further: nearly all actives have a fitted effect of over 15% in size; further: potency means the concentration at half of the fitted maximal effect
# Procedure, shortened: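 Caspase-3/7 induction was measured by Caspase-Glo 3/7 luminescence (30 min, room temperature) after a 17 hr compound exposure of wild-type HepG2 cells seeded at 2,000 per well and pre-incubated 5 hr.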
# [2] = Caspase-3/7 induction in CHO-K1 cells by small molecules, qHTS cell viability counter screen (AID 1346979); further: nearly all actives have a fitted effect of over 35% in size; further: potency means the concentration at half of the fitted maximal effect
# Procedure, shortened: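 Viability readout by fluorescence (CellTiter-Fluor) on wild-type CHO-K1 cells exposed for 16hr at 37C and 5% CO2 to compounds delivered in DMSO; reagent incubated 1hr before reading.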
# [3] = Caspase-3/7 induction in CHO-K1 cells by small molecules, qHTS assay (AID 1346980); further: nearly all actives have a fitted effect of over 15% in size
# Procedure, shortened: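 Luminescent Caspase-Glo 3/7 read (30min, room temperature) quantified apoptosis induction. Cells were wild-type CHO-K1, treated with compound for 17hr at 37 C and 5% CO2.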
# [4] = Caspase-3/7 induction in HepG2 cells by small molecules, qHTS cell viability counter screen (AID 1346981); further: nearly all actives have a fitted effect of over 30% in size; further: potency means the concentration at half of the fitted maximal effect
# Procedure, shortened: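 Fluorescence read-out of live-cell protease activity (CellTiter-Fluor) after 1 hr with reagent. This was measured in the same wells as the caspase-3/7 luminescence, on HepG2 cells exposed to DMSO-dissolved compounds for 16 hr at 37 C.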
# [5] = biological target: Nuclear receptor subfamily 1 group I member 2 (Homo sapiens) (UniProt O75469); test: Human pregnane X receptor (PXR) small molecule agonists, qHTS assay (AID 1346982); further: nearly all actives have a fitted effect of over 35% in size; further: potency means the concentration at half of the fitted maximal effect
# Chain of Nuclear receptor subfamily 1 group I member 2 (Homo sapiens) (O75469 whole entry, looked up): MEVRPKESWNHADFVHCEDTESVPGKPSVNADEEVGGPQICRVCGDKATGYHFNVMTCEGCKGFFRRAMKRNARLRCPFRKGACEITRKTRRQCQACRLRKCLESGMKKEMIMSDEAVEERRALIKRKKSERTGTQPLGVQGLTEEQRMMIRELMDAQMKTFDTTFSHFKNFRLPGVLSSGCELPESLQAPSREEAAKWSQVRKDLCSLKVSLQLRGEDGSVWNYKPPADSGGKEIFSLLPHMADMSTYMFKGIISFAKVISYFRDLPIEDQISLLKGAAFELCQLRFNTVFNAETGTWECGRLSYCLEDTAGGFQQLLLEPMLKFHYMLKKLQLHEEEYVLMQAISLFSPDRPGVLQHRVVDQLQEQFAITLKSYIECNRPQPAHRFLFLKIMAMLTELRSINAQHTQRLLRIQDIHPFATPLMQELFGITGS
# Procedure, shortened: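 HepG2 PXR-Luc reporter line, 5% charcoal-stripped FBS; 5 hr pre-incubation, compound (DMSO) 24 hr at 37 C/5% CO2; ONE-Glo 30 min RT; luminescence read-out.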
# [6] = biological target: Acetylcholinesterase (Homo sapiens) (UniProt P22303); test: Acetylcholinesterase (AChE) small molecule antagonists: colormetric cell-based qHTS assay (AID 1347395; calls by dose curve; further: nearly all actives have a fitted effect of over 30% in size; further: potency means the concentration at half of the fitted maximal effect)
# Chain of Acetylcholinesterase (Homo sapiens) (P22303 whole entry, looked up): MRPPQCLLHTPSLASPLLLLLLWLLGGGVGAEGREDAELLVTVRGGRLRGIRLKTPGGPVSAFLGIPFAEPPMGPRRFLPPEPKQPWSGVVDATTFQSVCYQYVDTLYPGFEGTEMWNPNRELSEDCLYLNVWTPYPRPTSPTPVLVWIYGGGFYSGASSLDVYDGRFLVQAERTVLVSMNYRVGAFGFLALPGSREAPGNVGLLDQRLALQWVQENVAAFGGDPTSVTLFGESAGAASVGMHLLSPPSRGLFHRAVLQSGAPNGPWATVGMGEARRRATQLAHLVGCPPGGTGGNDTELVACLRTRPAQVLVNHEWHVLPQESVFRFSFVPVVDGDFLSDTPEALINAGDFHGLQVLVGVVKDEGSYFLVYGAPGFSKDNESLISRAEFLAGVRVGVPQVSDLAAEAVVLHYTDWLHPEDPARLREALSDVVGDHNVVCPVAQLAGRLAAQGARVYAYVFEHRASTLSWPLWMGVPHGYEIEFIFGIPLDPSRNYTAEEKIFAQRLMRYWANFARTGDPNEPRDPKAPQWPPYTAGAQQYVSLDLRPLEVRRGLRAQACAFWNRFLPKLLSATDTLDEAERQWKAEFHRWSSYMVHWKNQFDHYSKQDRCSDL
# Procedure, shortened: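 Homogeneous whole-cell format. SH-SY5Y cells seeded overnight, dosed with compound (30 min, 37 C, 5% CO2), then given DTNB/acetylthiocholine cocktail for 90 min at 37 C; colorimetric signal.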
# [7] = biological target: Acetylcholinesterase (Homo sapiens) (UniProt P22303); test: Acetylcholinesterase (AChE) small molecule antagonists: enzyme-based qHTS assay (AID 1347397; calls by dose curve; further: nearly all actives have a fitted effect of over 55% in size; further: potency means the concentration at half of the fitted maximal effect); settings: Potency: AChE enzyme activity inhibition
# Procedure, shortened: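 First, recombinant human AChE (50 mU/mL as dispensed) received test compound or DMSO. Second, plates stood 30 min at room temperature. Third, DTNB and acetylthiocholine were added, followed by 10 min at room temperature and colorimetric detection.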
# [8] = biological target: Acetylcholinesterase (Homo sapiens) (UniProt P22303); test: Acetylcholinesterase (AChE) small molecule antagonists: fluorescence cell-based qHTS assay (AID 1347398; calls by dose curve; further: nearly all actives have a fitted effect of over 50% in size; further: potency means the concentration at half of the fitted maximal effect); settings: Potency: AChE activity
# Procedure, shortened: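 Homogeneous quantitative HTS format. SH-SY5Y cells seeded at 2,000 per well settle overnight at 37 C. Compound pretreatment runs 30 min (37 C, 5% CO2); substrate/probe mix then reacts 40 min at RT before reading 490/520 nm.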
# [9] = biological target: Acetylcholinesterase (Homo sapiens) (UniProt P22303); test: Acetylcholinesterase (AChE) small molecule antagonists: enzyme-based qHTS assay with human liver microsomes (AID 1347399; calls by dose curve; further: nearly all actives have a fitted effect of over 60% in size; further: potency means the concentration at half of the fitted maximal effect); settings: Potency: qHTS inhibition
# Procedure, shortened: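 Recombinant human AChE (50 mU/mL in the enzyme mix) and human liver microsomes (0.25 mg/mL final) were preincubated with compound and NADPH (0.25 mg/mL final) for 30 min at 37 C. Acetylthiocholine/DTNB was then added; thiocholine was read colorimetrically after 10 min at room temperature.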
# [10] = biological target: Cytochrome P450 2D6 (Homo sapiens) (UniProt P10635); test: Cytochrome P450 Family 2 Subfamily D Member 6 (CYP2D6) small molecule antagonists: luciferase reporter qHTS assay (AID 1671196); further: nearly all actives have a fitted effect of over 50% in size; further: potency means the concentration at half of the fitted maximal effect; on activity change, negative = inhibition: series mostly up to about 120 µM
# Procedure, shortened: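 Luminogenic proluciferin substrate, CYP2D6 enzyme; 10 min RT preincubation with compound, NADPH regeneration system added, 1 h RT. Stop/detection reagent, 20 min RT, luminescence read (RLU). Signal proportional to CYP activity.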
# [11] = biological target: Cytochrome P450 2C19 (Homo sapiens) (UniProt P33261); test: Cytochrome P450 Family 2 Subfamily C Member 19 (CYP2C19) small molecule antagonists: luciferase reporter qHTS assay (AID 1671197); further: nearly all actives have a fitted effect of over 65% in size; further: potency means the concentration at half of the fitted maximal effect; on activity change, negative = inhibition: series mostly up to about 120 µM
# Chain of Cytochrome P450 2C19 (Homo sapiens) (P33261 whole entry, looked up): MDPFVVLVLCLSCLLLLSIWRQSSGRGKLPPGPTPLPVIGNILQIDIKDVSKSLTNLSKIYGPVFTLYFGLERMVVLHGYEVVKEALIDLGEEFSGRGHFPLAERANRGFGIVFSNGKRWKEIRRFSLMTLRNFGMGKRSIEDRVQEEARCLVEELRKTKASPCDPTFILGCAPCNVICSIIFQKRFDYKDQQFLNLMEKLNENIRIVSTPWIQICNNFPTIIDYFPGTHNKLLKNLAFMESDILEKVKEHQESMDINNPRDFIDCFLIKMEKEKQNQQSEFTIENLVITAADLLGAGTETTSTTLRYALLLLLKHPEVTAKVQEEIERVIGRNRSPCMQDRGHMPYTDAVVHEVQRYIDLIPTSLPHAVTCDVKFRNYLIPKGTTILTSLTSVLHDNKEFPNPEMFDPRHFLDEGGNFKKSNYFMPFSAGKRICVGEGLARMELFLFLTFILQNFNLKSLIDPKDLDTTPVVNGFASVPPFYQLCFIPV
# Procedure, shortened: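 CYP2C19 P450-Glo, 1536-well qHTS. Cpd + enzyme/proluciferin substrate 10 min RT; + NADPH regen, 37C 1 h; stop with luciferin detection reagent, 20 min RT, luminescence (RLU). Pos ctrl ketoconazole.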
# [12] = biological target: Cytochrome P450 2C9 (Homo sapiens) (UniProt P11712); test: Cytochrome P450 Family 2 Subfamily C Member 9 (CYP2C9) small molecule antagonists: luciferase reporter qHTS assay (AID 1671198); further: nearly all actives have a fitted effect of over 50% in size; further: potency means the concentration at half of the fitted maximal effect; on activity change, negative = inhibition: series mostly up to about 120 µM
# Chain of Cytochrome P450 2C9 (Homo sapiens) (P11712 whole entry, looked up): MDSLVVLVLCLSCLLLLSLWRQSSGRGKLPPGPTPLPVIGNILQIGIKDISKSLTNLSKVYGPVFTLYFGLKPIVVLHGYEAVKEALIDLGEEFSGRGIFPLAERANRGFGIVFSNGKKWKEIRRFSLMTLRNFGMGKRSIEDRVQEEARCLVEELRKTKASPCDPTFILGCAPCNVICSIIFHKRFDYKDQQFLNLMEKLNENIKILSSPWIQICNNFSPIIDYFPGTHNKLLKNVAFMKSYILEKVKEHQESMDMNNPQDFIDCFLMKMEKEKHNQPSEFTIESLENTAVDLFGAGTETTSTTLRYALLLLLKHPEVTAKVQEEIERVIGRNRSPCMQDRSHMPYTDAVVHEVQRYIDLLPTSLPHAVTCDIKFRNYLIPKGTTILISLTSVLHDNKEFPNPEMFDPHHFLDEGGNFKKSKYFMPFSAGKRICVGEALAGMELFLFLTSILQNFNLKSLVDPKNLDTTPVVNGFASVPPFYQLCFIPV
# Procedure, shortened: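 Enzyme-substrate mix preincubated with compound 10 min at room temperature; reaction started with NADPH regeneration solution, 1 h 37C. Luminescent luciferin product read after 20 min detection reagent.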
# [13] = biological target: Cytochrome P450 1A2 (Homo sapiens) (UniProt P05177); test: Cytochrome P450 Family 1 Subfamily A Member 2 (CYP1A2) small molecule antagonists: luciferase reporter qHTS assay (AID 1671199); further: nearly all actives have a fitted effect of over 50% in size; further: potency means the concentration at half of the fitted maximal effect; on activity change, negative = inhibition: series mostly up to about 120 µM
# Chain of Cytochrome P450 1A2 (Homo sapiens) (P05177 whole entry, looked up): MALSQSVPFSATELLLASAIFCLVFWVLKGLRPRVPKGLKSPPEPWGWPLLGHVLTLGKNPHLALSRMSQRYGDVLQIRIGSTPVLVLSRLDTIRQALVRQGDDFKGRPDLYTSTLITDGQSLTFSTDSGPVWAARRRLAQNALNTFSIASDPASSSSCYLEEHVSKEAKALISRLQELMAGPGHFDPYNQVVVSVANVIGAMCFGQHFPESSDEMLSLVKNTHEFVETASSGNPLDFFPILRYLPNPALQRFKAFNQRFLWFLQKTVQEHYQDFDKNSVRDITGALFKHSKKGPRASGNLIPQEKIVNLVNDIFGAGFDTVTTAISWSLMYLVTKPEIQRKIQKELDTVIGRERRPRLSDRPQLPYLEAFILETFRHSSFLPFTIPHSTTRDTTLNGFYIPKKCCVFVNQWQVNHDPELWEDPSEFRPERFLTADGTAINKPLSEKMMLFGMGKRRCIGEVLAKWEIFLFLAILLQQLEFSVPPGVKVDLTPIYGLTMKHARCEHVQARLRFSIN
# Procedure, shortened: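 Luminescence readout (relative luminescence units) after luciferin detection reagent, 20 min RT. Preceded by 1 h room-temperature CYP1A2 reaction with NADPH regeneration solution following 10 min compound preincubation with enzyme and proluciferin substrate. Furafylline positive control.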
# [14] = biological target: Voltage-gated inwardly rectifying potassium channel KCNH2 (Homo sapiens) (UniProt Q12809); test: Human Ether-a-go-go-Related Gene (hERG) channel small molecule antagonists: fluorescence cell-based qHTS assay (AID 1671200); further: nearly all actives have a fitted effect of over 50% in size; further: potency means the concentration at half of the fitted maximal effect;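 on activity change, negative = inhibition: hERG-expressing U2OS cells given a thallium stimulus after FluxOR II dye loading; series mostly up to about 77 µM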
# Chain of Voltage-gated inwardly rectifying potassium channel KCNH2 (Homo sapiens) (Q12809 whole entry, looked up): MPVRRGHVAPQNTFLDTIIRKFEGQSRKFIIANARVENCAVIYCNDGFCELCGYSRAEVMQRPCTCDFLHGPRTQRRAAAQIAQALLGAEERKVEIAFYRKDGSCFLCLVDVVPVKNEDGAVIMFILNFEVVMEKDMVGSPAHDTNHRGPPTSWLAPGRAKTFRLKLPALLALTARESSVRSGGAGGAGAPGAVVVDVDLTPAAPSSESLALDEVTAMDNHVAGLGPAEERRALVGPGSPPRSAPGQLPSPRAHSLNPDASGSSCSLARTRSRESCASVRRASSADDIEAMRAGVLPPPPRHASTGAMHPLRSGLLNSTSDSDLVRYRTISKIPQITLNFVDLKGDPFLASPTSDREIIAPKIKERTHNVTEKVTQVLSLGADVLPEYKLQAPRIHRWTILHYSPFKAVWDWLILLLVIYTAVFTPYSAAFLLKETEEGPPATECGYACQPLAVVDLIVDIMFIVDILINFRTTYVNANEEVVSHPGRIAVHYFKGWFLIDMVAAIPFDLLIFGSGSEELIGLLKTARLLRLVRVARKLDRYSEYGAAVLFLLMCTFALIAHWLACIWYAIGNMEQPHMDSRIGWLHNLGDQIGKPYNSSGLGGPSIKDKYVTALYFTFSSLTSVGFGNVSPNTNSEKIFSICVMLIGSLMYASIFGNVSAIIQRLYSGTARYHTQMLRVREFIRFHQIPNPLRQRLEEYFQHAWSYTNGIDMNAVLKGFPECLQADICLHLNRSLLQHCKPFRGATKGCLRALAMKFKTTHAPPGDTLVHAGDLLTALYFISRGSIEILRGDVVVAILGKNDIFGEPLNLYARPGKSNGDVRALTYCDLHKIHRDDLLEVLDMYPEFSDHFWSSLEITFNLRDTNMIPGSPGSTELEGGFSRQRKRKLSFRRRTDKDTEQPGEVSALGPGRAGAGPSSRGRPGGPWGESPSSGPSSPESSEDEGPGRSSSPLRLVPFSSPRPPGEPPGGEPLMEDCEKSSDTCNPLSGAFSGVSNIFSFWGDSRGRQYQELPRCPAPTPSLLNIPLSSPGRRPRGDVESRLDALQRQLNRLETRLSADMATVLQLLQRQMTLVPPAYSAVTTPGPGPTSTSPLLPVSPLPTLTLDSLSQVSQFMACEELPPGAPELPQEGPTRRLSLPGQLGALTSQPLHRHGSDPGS
# Procedure, shortened: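 Thallium served as the potassium surrogate; its influx into dye-loaded U2OS cells carrying the channel was measured by fluorescence over 2 min.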
# [15] = biological target: Cytochrome P450 3A4 (Homo sapiens) (UniProt P08684); test: Cytochrome P450 Family 3 Subfamily A Member 4 (CYP3A4) small molecule antagonists: luciferase reporter qHTS assay (AID 1671201)
# Chain of Cytochrome P450 3A4 (Homo sapiens) (P08684 whole entry, looked up): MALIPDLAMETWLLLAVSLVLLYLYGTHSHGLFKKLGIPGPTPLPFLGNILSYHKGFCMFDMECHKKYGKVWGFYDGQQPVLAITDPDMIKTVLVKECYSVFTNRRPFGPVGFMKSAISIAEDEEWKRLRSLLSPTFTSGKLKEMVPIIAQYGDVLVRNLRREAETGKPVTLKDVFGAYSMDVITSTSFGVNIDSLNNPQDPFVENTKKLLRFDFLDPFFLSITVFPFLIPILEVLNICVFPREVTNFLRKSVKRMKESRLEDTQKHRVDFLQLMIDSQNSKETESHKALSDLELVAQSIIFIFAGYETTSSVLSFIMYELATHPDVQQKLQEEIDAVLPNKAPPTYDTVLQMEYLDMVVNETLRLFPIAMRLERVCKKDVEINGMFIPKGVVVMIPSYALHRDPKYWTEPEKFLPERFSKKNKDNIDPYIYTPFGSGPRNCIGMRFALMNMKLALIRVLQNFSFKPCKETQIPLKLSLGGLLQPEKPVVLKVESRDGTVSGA
# Procedure, shortened: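 Relative luminescence units after 20 min with luciferin detection reagent served as read-out. Beforehand, CYP3A4 turned over a proluciferin substrate for 1 h at room temperature with NADPH regeneration, following 10 min compound preincubation.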
# [16] = biological target: Nuclear receptor subfamily 1 group I member 2 (Rattus norvegicus) (UniProt Q9R1A7); test: Rat pregnane X receptor (rPXR) activation by small molecules, qHTS assay (AID 1346983); settings: rPXR luciferase reporter cells, One-Glo luminescence, 24 h; stronger effect = higher value; further: nearly all actives have a fitted effect of over 20% in size
# Chain of Nuclear receptor subfamily 1 group I member 2 (Rattus norvegicus) (Q9R1A7 whole entry, looked up): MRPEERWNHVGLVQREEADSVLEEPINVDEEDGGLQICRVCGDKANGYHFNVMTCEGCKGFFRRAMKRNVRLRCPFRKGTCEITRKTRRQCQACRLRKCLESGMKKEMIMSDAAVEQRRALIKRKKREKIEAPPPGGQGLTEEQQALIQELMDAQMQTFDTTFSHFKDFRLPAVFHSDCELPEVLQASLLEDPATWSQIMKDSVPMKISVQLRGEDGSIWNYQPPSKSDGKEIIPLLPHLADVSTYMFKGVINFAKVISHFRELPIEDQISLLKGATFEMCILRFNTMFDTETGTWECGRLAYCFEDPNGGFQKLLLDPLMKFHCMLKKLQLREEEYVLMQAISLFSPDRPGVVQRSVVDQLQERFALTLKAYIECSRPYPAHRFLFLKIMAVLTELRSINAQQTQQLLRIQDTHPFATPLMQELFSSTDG
# Procedure, shortened: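 Luminescent readout (One-Glo luciferase, 30 min room temperature) followed 24 hr compound treatment at 37 C of rPXR cells plated 2,000 per well and preincubated 5hr; qHTS format with compounds delivered in DMSO.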
# [17] = biological target: Nuclear receptor subfamily 1 group I member 2 (Homo sapiens) (UniProt O75469); test: CYP3A4 induction through human pregnane X receptor (PXR) by small molecules, qHTS assay (AID 1346984); further: nearly all actives have a fitted effect of over 40% in size
# Procedure, shortened: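 HepG2-derived DPX-2 line carrying PXR plus a CYP3A4-promoter luciferase reporter; cells plated 5 hr, compound-exposed 24 hr at 37C. CYP3A4 activity probed with 3uM (final) Luciferin-IPA for 3hr, then luciferase read after One-Glo.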
# [18] = biological target: Nuclear receptor subfamily 1 group I member 2 (Homo sapiens) (UniProt O75469); test: Human pregnane X receptor (PXR) activation by small molecules, qHTS assay (AID 1346985); further: nearly all actives have a fitted effect of over 40% in size
# Procedure, shortened: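 DPX-2 cells (HepG2 co-transfected with a PXR response element and a CYP3A4-promoter luciferase construct) were seeded at 2,000 per well, rested 5 hr at 37C, then exposed to DMSO-dissolved compounds for 24 hr. Activation was read as luciferase luminescence.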
Compound,Potency [1],Potency [2],Potency [3],Potency [4],Potency [5],Potency [6],Potency [7],Potency [8],Potency [9],Potency [10],Potency [11],Potency [12],Potency [13],Potency [14],Potency [15],"activity change, negative = inhibition [11]","activity change, negative = inhibition [12]",max activation [16],Potency [17],outcome [18]
Cc1ccc([N+](=O)[O-])cc1,inactive,inactive,inactive,inactive,inactive,inactive,inactive,inactive,inactive,inactive,inactive,inactive,inactive,inactive,–,–,–,–,–,–
ClC(Cl)(Cl)c1ccccc1,inactive,inactive,inactive,inactive,inactive,inactive,inactive,inactive,inactive,inactive,89.5 µM (active) and inactive,inactive,inactive,inactive,inactive,–,–,–,–,–
N#Cc1cccnc1,inactive,inactive,inactive,inactive,inactive,inactive,inactive,inactive,inactive,inactive,38.8 µM (active) and inactive,–,inactive,inactive,inactive,–,–,–,–,–
CCOP(=S)(OCC)SCSC(C)(C)C,inactive,inactive,inactive,inactive,61.6 µM (active) and inactive,inactive,inactive,inactive,40.2 µM (active) and 56.4 µM (active),inactive,9.01 µM (active) and 3.17 µM (active),32 µM (active) and 14.2 µM (active),39.9 µM (active),inactive,–,–,–,–,–,–
O=C(O)CF,inactive,inactive,inactive,inactive,inactive,inactive,inactive,inactive,inactive,inactive,inactive,inactive,inactive,inactive,inactive,–,–,–,–,–
ClC(Cl)(Cl)Br,inactive,inactive,inactive,inactive,inactive,inactive,inactive,inactive,inactive,inactive,39.4 µM (active),–,inactive,inactive,inactive,17.8% [at 23.6 µM] (inactive),-6.85% [at 23.6 µM] (inactive),–,–,–
O=P(OCCCl)(OCCCl)OCCCl,inactive,inactive,inactive,–,inactive and 19.3 µM (active),inactive,inactive,inactive,inactive,inactive,70.4 µM (active),–,35.3 µM (active) and 35.6 µM (active),inactive,inactive,–,–,–,–,–
O=C1C(Cl)=C(Cl)C(=O)c2ccccc21,inactive,4.34 µM (active) and 9.69 µM (active),–,61.3 µM (active),inactive,inactive,35.7 µM (active) and 25.2 µM (active),11.3 µM (active) and 25.2 µM (active),79.9 µM (active) and 31.7 µM (active),17.9 µM (active) and 17.8 µM (active),7.99 µM (active) and 5.64 µM (active),5.04 µM (active) and 4.48 µM (active),17.9 µM (active) and 8.94 µM (active),21.9 µM (active),–,–,–,–,–,–
Oc1ccc(Cl)cc1Cc1ccccc1,53.6 µM (active),55.1 µM (active),inactive,–,61.1 µM (active) and 19.6 µM (active) and inactive,inactive,inactive,inactive,inactive,67.8 µM (active) and inactive,3.56 µM (active) and 1.61 µM (active) and 2.19 µM (active),25.2 µM (active) and 12.1 µM (active) and 9.77 µM (active),44.8 µM (active) and 33 µM (active) and 30.9 µM (active),inactive,–,–,–,-2.22% (inactive),inactive,inactive
C[N+](C)(C)C,inactive,inactive,inactive,–,inactive,inactive,inactive,inactive,inactive,inactive,inactive,inactive,inactive,–,inactive,–,–,–,–,–
CC[n+]1c(-c2ccccc2)c2cc(N)ccc2c2ccc(N)cc21,inactive,60.8 µM (active) and 29.8 µM (active),inactive,–,inactive,31.6 µM (active) and 19.5 µM (active),79.3 µM (active),31.6 µM (active) and 12.3 µM (active),inactive,562 nM (active) and 2.19 µM (active),7.07 µM (active) and 5.49 µM (active),35.4 µM (active) and 30.9 µM (active),9.99 µM (active) and 10.2 µM (active),inactive,–,–,–,-4.94% (inactive) and -4.01% (inactive),inactive,inactive
